Experimental data reported in PubChem BioAssay.
For some assays here: Entries with a potency or affinity are not part of this list. The source made the active and inactive calls. Unless noted, no rule for the calls is given here.

Experiments:
[1] = antimalarial activity against Dd2 strain (AID 2302;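 active = growth inhibition above 50% at the single 2 µM test dose, taken to imply half-maximal potency below 2 µM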;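 also: 0% = DMSO untreated growth and 100% = chloroquine plus artemisinin killed control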); conditions: P. falciparum Dd2 in RBCs, LDH growth readout, 72 h; at 2 µM; stronger effect = higher value
[2] = HepG2 cytotoxicity, primary screen, cytotoxicity control for P. falciparum antimalarial project, cell-based, ATP luminescence (AID 2303;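 active = inhibition above 50%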;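 also: 0% = DMSO wells and 100% = digitonin-killed cells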); conditions: HepG2 viability, 24-48 h, at 10 µM, stronger effect = higher value
[3] = target: L-lactate dehydrogenase (Plasmodium falciparum (isolate CDC / Honduras)) (UniProt Q27743); test: PfLDH activity inhibition – cell lysate, 3D7 strain, counter-screen for P. falciparum growth inhibition project (AID 2304);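 also: 0% = vehicle and 100% = reference inhibitor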; conditions: P. falciparum 3D7 crude extract, LDH APAD/NBT absorbance; at 2 µM; stronger effect = higher value
[4] = inhibition of 3D7 malaria parasite growth – strain 3D7 (AID 2306);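 also: 0% = DMSO wells and 100% = chloroquine plus artemisinin control wells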; conditions: P. falciparum 3D7 erythrocytic growth, LDH absorbance, 72 h; at 2 µM; stronger effect = higher value
[5] = target: Calcium-dependent protein kinase 1 (Plasmodium falciparum (isolate 3D7)) (UniProt P62344); test: PfCDPK1 kinase inhibitors, biochemical, TCAMS library (AID 1159585; cut-off not given, nearly all actives have IC50 up to about 0.98 µM;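 also: inhibitors leave more ATP so luminescence rises with inhibition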); conditions: recombinant PfCDPK1, Kinase-Glo ATP depletion luminescence
[6] = target: Plasmodium falciparum protein kinase 6 (PK6, PF3D7_1337100) (UniProt Q8IDW1); test: PfPK6 kinase inhibitors, biochemical, TCAMS library (AID 1159586); conditions: recombinant PfPK6, Kinase-Glo ATP depletion luminescence
[7] = target: Protein kinase 7 (PK7), Plasmodium falciparum 3D7 (PF3D7_0213400) (UniProt Q7YTF7); test: inhibition of Plasmodium PK7 catalytic activity – biochemical, TCAMS antimalarial set, Kinase-Glo luminescence (AID 1159587); conditions: recombinant PfPK7, Kinase-Glo ATP depletion luminescence
[8] = target: Calcium-dependent protein kinase 4 (Plasmodium falciparum (isolate 3D7)) (UniProt Q8IBS5); test: PfCDPK4 kinase inhibitors, biochemical, TCAMS library (AID 1159588; cut-off not given, nearly all actives have IC50 up to about 0.91 µM); conditions: recombinant PfCDPK4, Kinase-Glo ATP depletion luminescence
Chain of Calcium-dependent protein kinase 4 (Plasmodium falciparum (isolate 3D7)) (Q8IBS5 whole entry, looked up): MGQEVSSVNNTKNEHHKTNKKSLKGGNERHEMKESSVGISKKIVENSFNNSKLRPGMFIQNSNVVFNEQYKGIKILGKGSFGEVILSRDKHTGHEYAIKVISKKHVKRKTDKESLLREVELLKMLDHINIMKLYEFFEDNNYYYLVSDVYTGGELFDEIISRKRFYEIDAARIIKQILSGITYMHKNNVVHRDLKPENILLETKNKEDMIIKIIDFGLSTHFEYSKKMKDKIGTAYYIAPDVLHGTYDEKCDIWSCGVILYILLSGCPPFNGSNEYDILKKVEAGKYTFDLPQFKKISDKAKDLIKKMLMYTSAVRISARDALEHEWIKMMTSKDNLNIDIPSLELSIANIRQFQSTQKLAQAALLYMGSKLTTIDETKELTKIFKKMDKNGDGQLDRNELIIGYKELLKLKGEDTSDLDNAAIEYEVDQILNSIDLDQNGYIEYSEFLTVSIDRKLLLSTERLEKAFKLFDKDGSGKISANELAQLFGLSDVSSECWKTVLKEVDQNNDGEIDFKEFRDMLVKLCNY

Chain of Plasmodium falciparum protein kinase 6 (PK6, PF3D7_1337100) (Q8IDW1 1-305): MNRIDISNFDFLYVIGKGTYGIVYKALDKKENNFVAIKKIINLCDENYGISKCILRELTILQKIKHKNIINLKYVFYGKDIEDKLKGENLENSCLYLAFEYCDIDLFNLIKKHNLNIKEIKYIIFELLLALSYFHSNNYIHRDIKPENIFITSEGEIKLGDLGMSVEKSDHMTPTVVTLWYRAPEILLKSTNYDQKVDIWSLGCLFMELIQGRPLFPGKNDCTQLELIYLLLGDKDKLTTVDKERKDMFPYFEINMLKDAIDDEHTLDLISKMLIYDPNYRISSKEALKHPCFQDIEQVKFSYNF
Chain of L-lactate dehydrogenase (Plasmodium falciparum (isolate CDC / Honduras)) (Q27743 whole entry, looked up): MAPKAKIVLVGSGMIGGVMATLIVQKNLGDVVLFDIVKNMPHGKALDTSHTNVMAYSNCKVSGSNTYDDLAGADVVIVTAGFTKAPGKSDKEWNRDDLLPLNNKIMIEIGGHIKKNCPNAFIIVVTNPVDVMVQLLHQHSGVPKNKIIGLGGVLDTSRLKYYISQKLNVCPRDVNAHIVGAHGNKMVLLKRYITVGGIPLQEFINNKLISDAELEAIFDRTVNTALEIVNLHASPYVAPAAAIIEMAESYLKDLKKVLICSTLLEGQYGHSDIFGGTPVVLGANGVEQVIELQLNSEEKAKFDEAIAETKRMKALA
Chain of Calcium-dependent protein kinase 1 (Plasmodium falciparum (isolate 3D7)) (P62344 whole entry, looked up): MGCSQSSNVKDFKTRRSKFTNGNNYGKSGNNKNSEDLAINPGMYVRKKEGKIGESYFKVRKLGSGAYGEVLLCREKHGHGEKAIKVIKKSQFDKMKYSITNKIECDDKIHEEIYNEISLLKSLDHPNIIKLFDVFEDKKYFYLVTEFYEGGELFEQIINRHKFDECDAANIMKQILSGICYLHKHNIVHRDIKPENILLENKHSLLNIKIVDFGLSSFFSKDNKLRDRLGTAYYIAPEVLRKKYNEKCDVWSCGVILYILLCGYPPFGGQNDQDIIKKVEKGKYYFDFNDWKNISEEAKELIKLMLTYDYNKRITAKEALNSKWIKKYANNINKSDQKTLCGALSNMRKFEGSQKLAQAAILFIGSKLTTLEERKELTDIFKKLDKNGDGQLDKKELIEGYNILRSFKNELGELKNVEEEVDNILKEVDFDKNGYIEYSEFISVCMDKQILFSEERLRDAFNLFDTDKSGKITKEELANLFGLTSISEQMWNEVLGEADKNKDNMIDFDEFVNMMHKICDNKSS
Chain of Protein kinase 7 (PK7), Plasmodium falciparum 3D7 (PF3D7_0213400) (Q7YTF7 1-343): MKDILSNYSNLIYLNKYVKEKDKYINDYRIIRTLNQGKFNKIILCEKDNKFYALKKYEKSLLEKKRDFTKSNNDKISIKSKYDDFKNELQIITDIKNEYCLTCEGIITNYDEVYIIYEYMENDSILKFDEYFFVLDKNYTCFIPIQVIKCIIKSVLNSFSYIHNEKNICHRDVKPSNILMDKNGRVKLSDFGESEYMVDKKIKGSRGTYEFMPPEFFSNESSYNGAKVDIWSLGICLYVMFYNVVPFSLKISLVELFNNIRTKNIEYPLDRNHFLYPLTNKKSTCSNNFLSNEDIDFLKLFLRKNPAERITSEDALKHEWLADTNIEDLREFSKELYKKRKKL

CC(C)(C)c1cc(C(=O)N2CCN(c3cnccn3)CC2)n(Cc2ccccc2)n1
active: growth inhibition [4] 92%
inactive: growth inhibition [1] 33% | inhibition [2] -1% | inhibition [3] -4% | outcome [5] | outcome [6] | outcome [7] | outcome [8]

CC(Oc1cc(-n2cnc3ccc(NC(=O)CCN4CCCCC4)cc32)sc1C(N)=O)c1ccccc1Cl (stereo not given)
active: growth inhibition [1] 98% | inhibition [2] 95% | growth inhibition [4] 99%
inactive: inhibition [3] 1% | outcome [5] | outcome [6] | outcome [7] | outcome [8]

COc1ccc2nccc(CCC3(O)CCC(NCc4cc5c(cc4F)SCC(=O)N5)CC3)c2c1 (stereo not given)
inactive: growth inhibition [1] 48% | inhibition [2] 9% | inhibition [3] -2% | outcome [5] | outcome [6] | outcome [7] | outcome [8]
active: growth inhibition [4] 87%

COc1ccccc1C1CCN(Cc2csc(NC(=O)c3ccc(-c4ccc(C(F)(F)F)cc4)cc3)n2)CC1
inactive: growth inhibition [1] 23% | inhibition [3] -2% | outcome [5] | outcome [6] | outcome [7] | outcome [8]
active: inhibition [2] 62% | growth inhibition [4] 85%

CNC(=O)c1cnc(Nc2ccc3[nH]c(=O)[nH]c3c2)nc1Nc1cccc(OC(C)C)c1
inactive: inhibition [2] 18% | inhibition [3] -8% | outcome [5] | outcome [6] | outcome [7] | outcome [8]
active: growth inhibition [1] 94% | growth inhibition [4] 89%

CCN1CCCC(Nc2ccnc3cc4ccccc4cc23)C1 (stereo not given)
inactive: inhibition [2] 38% | inhibition [3] 2% | outcome [5] | outcome [6] | outcome [7] | outcome [8]
active: growth inhibition [1] 100% | growth inhibition [4] 101%

O=C(/C=C/c1ccc(Cl)c(Cl)c1)NCCCCN1CCCN(C(=O)Nc2ccc(Cl)c(Cl)c2)CC1
active: growth inhibition [4] 96%
inactive: growth inhibition [1] 1% | inhibition [2] 22% | inhibition [3] 3% | outcome [5] | outcome [6] | outcome [7] | outcome [8]

CCOc1ccc(C2CCN(CCCCNC(=O)c3ccc(NC(=O)c4ccc(Cl)cc4)cc3)CC2)c(CC)c1
active: growth inhibition [1] 64% | growth inhibition [4] 100%
inactive: inhibition [2] 44% | inhibition [3] -4% | outcome [5] | outcome [6] | outcome [7] | outcome [8]

CCN(CC)CCN(Cc1ccc(-c2ccc(C(F)(F)F)cc2)cc1)C(=O)Cn1c(SCc2ccc(F)cc2)nc(=O)c2ccccc21
inactive: growth inhibition [1] 48% | inhibition [2] 47% | inhibition [3] 6% | outcome [5] | outcome [6] | outcome [7] | outcome [8]
active: growth inhibition [4] 98%

O[C@@H](c1ccccc1)[C@@H]1CN(CCc2ccccc2)CC[C@@]1(O)c1ccccc1
inactive: inhibition [2] -2% | inhibition [3] -2% | outcome [5] | outcome [6] | outcome [7] | outcome [8]
active: growth inhibition [1] 92% | growth inhibition [4] 97%

O=C(Nc1cc(F)c(F)c(-c2cccnc2)c1)N1CCc2cc(Cl)c(Cl)cc21
active: growth inhibition [4] 94%
inactive: growth inhibition [1] 9% | inhibition [2] 0% | inhibition [3] 5% | outcome [5] | outcome [6] | outcome [7] | outcome [8]

CNC(=O)c1cnc(Nc2ccc(N3CCOCC3)cc2)nc1Nc1cccc(O)c1
inactive: inhibition [2] 23% | inhibition [3] -2% | outcome [5] | outcome [6] | outcome [7] | outcome [8]
active: growth inhibition [1] 78% | growth inhibition [4] 90%

COc1cc2nc(NCCc3ccccc3)nc(NCCc3ccccc3)c2cc1OC
inactive: inhibition [3] 2% | outcome [5] | outcome [6] | outcome [7] | outcome [8]
active: growth inhibition [1] 100% | inhibition [2] 99% | growth inhibition [4] 101%

CCCN1CCN(c2ccc(NS(=O)(=O)c3ccc(C(=O)Nc4ccc(Cl)cc4)cc3)cc2)CC1
inactive: inhibition [2] 4% | inhibition [3] -4% | outcome [5] | outcome [6] | outcome [7] | outcome [8]
active: growth inhibition [1] 50% | growth inhibition [4] 100%

CCN(CC)CCCNc1c2ccccc2nc2ccccc12
active: growth inhibition [4] 100%
inactive: growth inhibition [1] 0% | inhibition [2] 17% | inhibition [3] -1% | outcome [5] | outcome [6] | outcome [7] | outcome [8]

CC(=O)Nc1ncc(C(=O)Nc2ccc(-c3cccc(-c4nc5ccc(F)cc5[nH]4)c3)cc2)s1
inactive: inhibition [2] 47% | inhibition [3] -3% | outcome [5] | outcome [6] | outcome [7] | outcome [8]
active: growth inhibition [1] 85% | growth inhibition [4] 102%

CC(C)COc1ccc(Cl)cc1Cc1nc(-c2nc3nc(N4CCN(C)CC4)ccc3[nH]2)cs1
inactive: growth inhibition [1] 27% | inhibition [2] 29% | inhibition [3] -6% | outcome [5] | outcome [6] | outcome [7] | outcome [8]
active: growth inhibition [4] 99%

Cc1ccc(F)cc1S(=O)(=O)N1CCCCC(c2ccc(C(F)(F)F)cc2)=N1
active: growth inhibition [1] 75% | growth inhibition [4] 82%
inactive: inhibition [2] 8% | inhibition [3] 7% | outcome [5] | outcome [6] | outcome [7] | outcome [8]

O=S(=O)(c1ccc(OCc2ccc(Cl)cc2)cc1)c1cc2c(cc1O)CCN(C1CCC1)CC2
inactive: inhibition [2] 11% | inhibition [3] 3% | outcome [5] | outcome [6] | outcome [7] | outcome [8]
active: growth inhibition [1] 63% | growth inhibition [4] 99%

CC(=O)c1ccc(N2CCN(CCC3(c4ccc(Cl)c(Cl)c4)COCN(C(=O)c4ccccc4)C3)CC2)cc1 (stereo not given)
active: growth inhibition [1] 95% | growth inhibition [4] 88%
inactive: inhibition [2] 12% | inhibition [3] 5% | outcome [5] | outcome [6] | outcome [7] | outcome [8]

COc1ccc(-c2nc3c(N)nc(N)nc3nc2-c2ccccc2Cl)cc1 (tested in a mixture with another compound)
inactive: growth inhibition [1] -1% | inhibition [2] 45% | inhibition [3] -2% | outcome [5] | outcome [6] | outcome [7] | outcome [8]
active: growth inhibition [4] 93%

CC(C)(C)c1ccc(C(=O)NC2CCC(CCN3CCc4ccc(S(C)(=O)=O)cc4CC3)CC2)cc1C(F)(F)F (stereo not given)
inactive: growth inhibition [1] 11% | inhibition [3] -8% | outcome [5] | outcome [6] | outcome [7] | outcome [8]
active: inhibition [2] 54% | growth inhibition [4] 88%

CCOC(=O)c1ccc(NC(=O)NCCCC2CCCN(CCCCCNC(=O)/C=C/c3ccc(Cl)c(Cl)c3)C2)cc1 (stereo not given)
active: growth inhibition [4] 96%
inactive: growth inhibition [1] 30% | inhibition [2] 14% | inhibition [3] -2% | outcome [5] | outcome [6] | outcome [7] | outcome [8]

CN(Cc1ccccc1)C(=O)c1nn(CCCN2CCC(N3CCCC3)CC2)cc1-c1ccc(Cl)c(Cl)c1
inactive: inhibition [2] 43% | inhibition [3] 0% | outcome [5] | outcome [6] | outcome [7] | outcome [8]
active: growth inhibition [1] 66% | growth inhibition [4] 102%

CC(C)(C)c1nn(-c2ccccc2)c2[nH]c(=O)c(CNC3CCCCC3)cc12
active: growth inhibition [1] 76% | growth inhibition [4] 83%
inactive: inhibition [2] 6% | inhibition [3] 3% | outcome [5] | outcome [6] | outcome [7] | outcome [8]

COc1cccc(NC(=O)NC2CCN(CCCCCNC(=O)/C=C/c3ccc(Cl)c(Cl)c3)CC2)c1
inactive: growth inhibition [1] 8% | inhibition [2] 14% | inhibition [3] -1% | outcome [5] | outcome [6] | outcome [7] | outcome [8]
active: growth inhibition [4] 102%

COc1cc(NC(=O)c2sc(-c3ccc(Cl)cc3)cc2NC(=O)c2ccncc2)ccc1OCCN1CCCC1
inactive: inhibition [3] 3% | outcome [5] | outcome [6] | outcome [7] | outcome [8]
active: growth inhibition [1] 100% | inhibition [2] 100% | growth inhibition [4] 100%

COC(=O)c1cc(OC2CCOC2=O)cc2c1OC(C)(C)O2 (stereo not given)
inactive: growth inhibition [1] -1% | inhibition [2] 6% | inhibition [3] 2% | outcome [5] | outcome [6] | outcome [7] | outcome [8]
active: growth inhibition [4] 97%

O=C(Nc1ccc([N+](=O)[O-])cc1Cl)c1cc(Br)cc(Cc2ccccc2)c1O
inactive: inhibition [3] -1% | outcome [5] | outcome [6] | outcome [7] | outcome [8]
active: growth inhibition [1] 96% | inhibition [2] 75% | growth inhibition [4] 84%

Cc1c(C)n(C2CCCCC2)c2ncnc(OC3CCN(CC(=O)NC4CC4)CC3)c12
inactive: inhibition [2] 21% | inhibition [3] -2% | outcome [5] | outcome [6] | outcome [7] | outcome [8]
active: growth inhibition [1] 72% | growth inhibition [4] 94%

Nc1nc2c(c(=O)[nH]1)-c1cccc(Br)c1CC2
active: inhibition [2] 66% | growth inhibition [4] 97%
inactive: growth inhibition [1] -3% | inhibition [3] 0% | outcome [5] | outcome [6] | outcome [7] | outcome [8]

CN(C(=O)Cc1ccc(Cl)c(Cl)c1)C1CCN(CCCCCNC(=O)/C=C/c2ccc(Cl)c(Cl)c2)CC1
active: inhibition [2] 87% | growth inhibition [4] 84%
inactive: growth inhibition [1] 13% | inhibition [3] -4% | outcome [5] | outcome [6] | outcome [7] | outcome [8]

CNCCNCc1ccc(-c2ccc(-c3nc4ccc(F)cc4[nH]3)s2)cc1
active: growth inhibition [1] 55% | growth inhibition [4] 99%
inactive: inhibition [2] 22% | inhibition [3] 2% | outcome [5] | outcome [6] | outcome [7] | outcome [8]

O=C(O)C[C@H](NC(=O)CCCNC(=O)c1cccc(-c2ccc(Cl)c(Cl)c2)c1)C(=O)O
active: growth inhibition [4] 91%
inactive: growth inhibition [1] -4% | inhibition [2] 5% | inhibition [3] -3% | outcome [5] | outcome [6] | outcome [7] | outcome [8]

CCOc1cccc(C(=O)Nc2cccc(CN3CCCN(Cc4ccc(O)cc4)CC3)c2)c1
inactive: growth inhibition [1] 31% | inhibition [2] 23% | inhibition [3] 1% | outcome [5] | outcome [6] | outcome [7] | outcome [8]
active: growth inhibition [4] 91%

CCN(CC)CCN(Cc1ccc(-c2ccc(C(F)(F)F)cc2)cc1)C(=O)Cn1cc(CCCc2cccc(F)c2F)c(=O)c2ccccc21
active: growth inhibition [4] 89%
inactive: growth inhibition [1] 20% | inhibition [2] 13% | inhibition [3] -4% | outcome [5] | outcome [6] | outcome [7] | outcome [8]

COc1ccc2nccc([C@H](O)CN3CCC(NCc4cc(C)c5c(c4)OCCO5)CC3)c2n1
active: growth inhibition [4] 96%
inactive: growth inhibition [1] 35% | inhibition [2] 12% | inhibition [3] 3% | outcome [5] | outcome [6] | outcome [7] | outcome [8]

CCc1cn2c3c(cc(C(=O)N[C@@H](Cc4ccccc4)[C@H](O)CNC4CCOCC4)cc13)N(CC(F)(F)F)S(=O)(=O)CC2
inactive: inhibition [2] 4% | inhibition [3] -2% | outcome [5] | outcome [6] | outcome [7] | outcome [8]
active: growth inhibition [1] 98% | growth inhibition [4] 98%

COc1cc(Cc2cnc(N)nc2N)cc(OCCCOc2ccccc2)c1OC
inactive: growth inhibition [1] 2% | inhibition [2] 7% | inhibition [3] -4% | outcome [5] | outcome [6] | outcome [7] | outcome [8]
active: growth inhibition [4] 94%

CCCCCCCCn1c2c(c(=N)c3c1CCC3)CCCC2
inactive: inhibition [3] 2% | outcome [5] | outcome [6] | outcome [7] | outcome [8]
active: growth inhibition [1] 100% | inhibition [2] 57% | growth inhibition [4] 101%
